Only some compounds are listed: those with a hit (about 3.8% of all), similar ones and a draw of the others.
GLS inhibitor = inhibitors of human glutaminase (GLS); GLS enzymatic activity, qHTS titration; AID 624170; O94925; Potency, µM (doses to about 45.5 µM), for inactives: at the highest dose activity change, negative = inhibition, hits mostly inhibitors; actives 0.21% (n = 410,000)
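Enzyme dispensed in phosphate buffer (45 mM, pH 8.2, 0.02% Tween-20), compounds pinned in, then 1 mM L-glutamine solution and the glutamate oxidase–HRP–Amplex Red mix added; fluorescence read immediately and again after 30 min at room temperature.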
VDR inhibitor = blocks the human vitamin D receptor. AID 504847. VDR-SRC2-3 peptide fluorescence polarization, 2 h. Potency, µM, without a hit: max response, negative = inhibition, most hits filed as inhibitors. P11473. actives 0.93% (n = 400,000)
Target sequence (P11473 whole entry, looked up): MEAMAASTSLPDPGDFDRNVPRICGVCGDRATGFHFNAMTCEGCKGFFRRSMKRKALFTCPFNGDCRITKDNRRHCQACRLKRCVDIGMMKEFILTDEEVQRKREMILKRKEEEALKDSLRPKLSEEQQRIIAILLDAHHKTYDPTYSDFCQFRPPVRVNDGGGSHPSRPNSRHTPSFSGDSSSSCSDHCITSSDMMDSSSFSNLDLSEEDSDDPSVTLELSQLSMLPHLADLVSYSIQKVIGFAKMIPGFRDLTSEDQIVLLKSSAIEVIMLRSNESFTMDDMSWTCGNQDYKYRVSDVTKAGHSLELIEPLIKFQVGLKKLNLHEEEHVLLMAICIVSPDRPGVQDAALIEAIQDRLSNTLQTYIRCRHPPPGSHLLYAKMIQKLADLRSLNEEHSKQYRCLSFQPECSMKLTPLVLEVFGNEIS
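FP read-out; VDR + SRC2-3 coactivator peptide; 23 nl compound by pintool; 2 h RT incubation; reagents held at 4 deg C, protected from light.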
Sfp inh = Sfp phosphopantetheinyl transferase inhibition. Biochemical Sfp PPTase activity, qHTS. actives 3.5% (n = 310,000). Potency, µM, without a hit: largest response in the series, negative = inhibition, usual class: inhibitors. Q9F4F7. AID 1490;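 note: the enzyme is Sfp with the accession as filed and its product quenches rhodamine fluorescence; 0% = enzyme reaction without inhibitor and -100% = no enzyme wells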
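Sfp 15 nM + cpd, 15 min RT; start w/ rhodamine-CoA 5 uM, BHQ-2-YbbR 12.5 uM (final); 50 mM Hepes pH 7.6, 10 mM MgCl2, 0.01% NP-40, 0.01% BSA; read 525/598 nm at 0 and 30 min.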
rTrxR1 inhibitor = rat TrxR1 inhibition; O89049; actives 1% (n = 390,000); Potency, µM (titrated, usually from 114 µM), without a hit: top-dose activity change, negative = inhibition, hits mostly inhibitors; recombinant rTrxR1, NADPH fluorescence consumption, selenite substrate; note: nearly all actives have a fitted effect of over 65% in size
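Rat TrxR1 (90 nM in the dispensed reagent) was pre-reduced with 400 uM NADPH for 5 min at room temperature, then incubated with compound for 15 min. After 400 uM selenite was added, NADPH fluorescence (Ex 340/Em 450 nm) was followed for 8 min.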
GCN5L2 inh = GCN5L2 (KAT2A) acetyltransferase inhibition; Q92830; AID 504327; actives 0.21% (n = 390,000); GCN5L2 HAT assay, ThioGlo1 CoA-SH fluorescence; Potency, µM (highest dose often 58.9 µM), for inactives: at the top dose activity change, negative = inhibition, most hits filed as inhibitors
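Compounds, pin-transferred from DMSO stocks, meet 20nM GCN5L2 for 15 min before the reaction begins with H3(1-25) peptide (75uM) and acetyl-CoA (70uM). Thiol-reactive ThioGlo1 reports CoA release over 20 min at room temperature.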
TrxR1 substrate = is turned over as a substrate by rat TrxR1 | purified TrxR1 substrate turnover, NADPH consumption readout | Potency, µM (titrated, usually from 114 µM), for inactives: at the highest dose activity change, negative = substrate turnover | actives 0.01% (n = 390,000) | O89049; note: nearly all actives have a fitted effect of over 50% in size
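Rat TrxR1, dispensed at 90 nM, was prereduced with 400 uM NADPH (final) for 5 min at ~22 deg C, then incubated with compound 15 min before 400 uM selenite. A first-read NADPH fluorescence drop versus no-compound background flagged substrates.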
* hit, by the source's call; u = inconclusive; x = not tested or not shown; [ ] = remark or other dose. Calls come from the whole dose curve; as a rule, active = well fitted curve in the direction sought with a large enough effect; inconclusive = small, poorly fitted or top-dose-only effect, or another doubt; inactive = no such curve, though single readings can be large; an effect the other way counts as inactive or inconclusive. Unless noted, % is set by controls: 0 for no effect and ±100 for the full control effect; potency is the fitted concentration of half-maximal effect.

SMILES	GLS inhibitor	VDR inhibitor	Sfp inh	rTrxR1 inhibitor	GCN5L2 inh	TrxR1 substrate
O=C(C1=C[C@@H]2[C@H]3C(=O)N(c4cccc(Cl)c4)C(=O)[C@H]3[C@@H](C(=O)c3ccc(Cl)cc3)N2C=C1)c1ccccc1	6%	32%	-3%	50µM*	0%	0%
COc1ccc(NC(=O)/C=C/C(=O)O)c(OC)c1	19%	-11%	-1%	18%[57.1 µM]	7%	-2%
CCCCCc1ccc(OCCOCCn2c[n+](C)c3ccccc32)c(CCCCC)c1	-2%	-4%	50µM*	1%	-12%	2%
Cc1cc(C)c(S(=O)(=O)NCC(c2cccs2)S(=O)(=O)c2ccccc2)c(C)c1 (configuration not stated)	2%	-1%	x	2.5µM*	-18%	5%[57.1 µM]
Nc1ccccc1C(=O)/C=C\c1ccc2c(c1)OCO2	x	x	7%	x	x	x
COC(=O)c1cc(-c2ccccc2)sc1NC(=O)CN1C(=O)c2ccccc2C1=O	-11%	-27%	20µM*	-12%	0%	-10%
COc1ccc(OC)c(NC(=O)CSc2nnc(C3CCCCC3)n2N)c1	5%	-6%	x	1%[57.1 µM]	-2%	-3%[57.1 µM]
CC1CN(C2=NC(=O)/C(=C3/C(=O)N(Cc4ccc(F)cc4)c4ccccc43)S2)CC(C)O1 (configuration not stated)	-11%	u	40µM*	21%	-6%	-1%
Cc1ccc(N=Cc2cc3c(cc2[N+](=O)[O-])OCO3)cc1[N+](=O)[O-]	0%	u	x	-24%	x	0%
CC(=O)N(c1ccccc1)C1CCCC1	2%	-17%	8%	-18%	5%	-14%
CC(/C=C/c1ccco1)=N/NC(=O)c1ccccc1Cl	-3%	u	35µM*	16µM*	-28%	12%[57.1 µM]
N#C/C(=N/Nc1ccc(OC(F)(F)F)cc1)C(N)=S	u	-16%	u	-13%	-13%	-11%
O=C(O)c1ccccc1-c1ccc(C=c2sc3nc4cc(Br)cnc4n3c2=O)o1	7.9µM*	x	x	x	x	x
COc1cc(/C=N\Nc2nc3ccccc3o2)cc(OC)c1OC	5%	-6%	-2%	0%	0%	-9%
Cc1ccccc1-n1c(C)n[nH]c1=S	67%	-15%	79µM*	18%	-5%	21%
Cc1ccc(CNC(=O)c2nc(S(=O)(=O)Cc3ccc(C)cc3)ncc2Cl)cc1	-6%	-8%	x	u	-5%	3%
COc1ccc(OC)c(NS(=O)(=O)c2ccc(NC(=O)c3ccc(NS(C)(=O)=O)cc3)cc2)c1	1%	5%	14%	5%	-6%	-6%
COc1ccc(-c2cc(C(F)(F)F)nc(-n3cc(Br)cn3)n2)cc1	3%	1%	22µM*	93%	-5%	153%
Cc1cc(C)c(O)c(-c2cc(C(=O)Nc3cccnc3)[nH]n2)c1	u	-4%	0%	18%	-4%	9%
CN=c1scc(-c2cccs2)n1/N=C/c1ccccc1O	12%	-16%	-15%	2%	-13%	1%
O=C1c2c([N+](=O)[O-])cc([N+](=O)[O-])cc2S(=O)N1Cc1ccccc1 (configuration not stated)	-3%	u	50µM*	-20%	28µM*	-2%
O=C(NNC(=O)c1csc(-c2cccnc2)n1)c1ccccc1	0%	1%	89µM*	-2%[57.1 µM]	-6%	7%
Fc1cccc(Nc2c3c(nc4ccccc24)CCC3)c1	16%	-15%	1%	-8%[57.1 µM]	3%	-6%[57.1 µM]
COC(=O)c1[nH]c2ccc(F)cc2c1NC(=O)CCN1CCN(C(=O)c2ccco2)CC1	x	x	10%	x	-4%	x
Cc1cc(C)nc(NC(=O)C2c3ccccc3Oc3ccccc32)n1	-15%	1%	17%	27%[57.1 µM]	-1%	-15%[57.1 µM]
SMILES	GLS inhibitor	VDR inhibitor	Sfp inh	rTrxR1 inhibitor	GCN5L2 inh	TrxR1 substrate
CCSc1ncc(Cl)c(C(=O)Nc2sc3c(c2C(=O)NCCOC)CCCC3)n1	x	x	x	10%	x	-4%
COc1cc(Nc2ccc(C)cc2)c([N+](=O)[O-])nc1[N+](=O)[O-]	-10%	22%	6%	4.5µM*	2%	-12%
COc1cccc(NC(=O)Cc2ccccc2)c1	-3%	7%	19%	16%[57.1 µM]	2%	-7%[57.1 µM]
CCNc1ncc2nc(-c3cccs3)c(=O)n(CCC#N)c2n1	x	-6%	-5%	x	7.1µM*	x
COc1ccc(-c2nc3c(c(SCC(=O)N4CCCCC4)n2)Cc2cc(Cl)ccc2O3)cc1	3%	89µM*	x	9%	2%	0%
CCc1nnc(NC(=O)CN2CC(C)OC(C)C2)s1 (configuration not stated)	-9%	-3%	-3%	20%	-3%	-2%
COc1cccc(C2(O)CC(C(F)(F)F)=NN2C(=O)c2ccccn2)c1 (configuration not stated)	25%	15%	-8%	-6%	25µM*	-6%
Cc1ccc(N(C(=O)CCl)C(C(=O)NC2CCCCC2)c2cccnc2)cc1C (configuration not stated)	20%	-43%	-2%	10µM*	1%	-4%
CC(=O)Nc1ccc(S(=O)(=O)NC2=C(N3CCN(c4ccc(F)cc4)CC3)C(=O)c3ccccc3C2=O)cc1	-11%	u	-13%	-1%	1%	-5%
Cc1cc2ccccc2n1CCNC(=O)c1ccc(Br)cc1	2%	-12%	x	4%	-5%	-8%
CC12CCC=CC1C(c1ccc(Br)cc1F)N(Cc1ccccc1)C2=O (configuration not stated)	x	u	u	u	x	-13%
Cc1ccc2nc(-c3ccc(O)c(O)c3)cn2c1	20µM*	16%	56µM*	-12%	1%	-2%
COc1ccc(-c2cc(-c3cc(OC)ccc3O)[nH]n2)cc1	u	u	-10%	8%[57.1 µM]	0%	-4%
CCOC(=O)c1nnn(-c2nn3nnnc3c3ccccc23)c1C	12%	-7%	12%	16%[57.1 µM]	-7%	8%[57.1 µM]
CCC(CC)c1nnc(NC(=O)COc2ccc3c(c2)OCO3)s1	-24%	79µM*	25µM*	-6%	-14%	-5%
C/C(=N\NC(=O)c1nnn(-c2nonc2N)c1-c1cccs1)c1ccncc1	6%	-12%	11%	35µM*	1%	2%
